High-throughput results: PubChem, National Center for Advancing Translational Sciences (NCATS)
Hits are enriched below; roughly 9.2% of the tested compounds scored in any of these assays.
FLuc counter = counter-screen for miR-21 project: firefly luciferase inhibitors or activators; purified FLuc, Km substrates, luminescence inhibition; Potency, µM (highest dose often 57.5 µM), inactives show at the top dose activity change, negative = inhibition, hits mostly inhibitors; actives 6.9% (n = 360,000); AID 588342;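 note: plate controls were vehicle for no effect and reference inhibitor for full effect; nearly all actives have a fitted effect of over 55% in size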
Target sequence (P08659 whole entry, looked up): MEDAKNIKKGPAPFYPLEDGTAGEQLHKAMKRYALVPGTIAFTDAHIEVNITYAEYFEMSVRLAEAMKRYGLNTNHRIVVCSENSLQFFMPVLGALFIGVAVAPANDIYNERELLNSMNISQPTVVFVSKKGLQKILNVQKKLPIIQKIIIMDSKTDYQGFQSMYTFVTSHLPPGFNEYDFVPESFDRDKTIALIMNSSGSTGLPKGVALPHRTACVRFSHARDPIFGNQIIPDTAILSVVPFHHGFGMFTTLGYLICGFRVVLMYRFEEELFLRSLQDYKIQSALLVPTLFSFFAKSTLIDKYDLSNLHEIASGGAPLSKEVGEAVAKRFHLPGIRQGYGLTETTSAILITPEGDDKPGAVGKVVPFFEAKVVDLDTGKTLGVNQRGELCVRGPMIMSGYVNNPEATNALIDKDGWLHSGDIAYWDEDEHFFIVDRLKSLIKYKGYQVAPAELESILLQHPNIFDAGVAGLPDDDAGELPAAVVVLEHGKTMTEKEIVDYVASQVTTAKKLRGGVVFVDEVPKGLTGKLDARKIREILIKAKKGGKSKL
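Purified P. pyralis luciferase (10nM final) with 10uM D-luciferin and 10uM ATP (Km levels) in 50mM Tris acetate pH 7.5, 10mM Mg acetate, 0.01% Tween-20, 0.05% BSA; qHTS 6-point titration, ~60 µM downward; luminescence read.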
ELG1 repair inh = blocks ELG1-dependent DNA repair in HEK293T cells. HEK293T ELG1-luciferase reporter, luminescence, 16 h; DNA damage induced by 5-fluorouridine. Potency, µM (top dose mostly 46.1 µM), for the others: top-dose activity change, negative = inhibition, most hits filed as inhibitors. actives 2.3% (n = 330,000); note: % is set by controls: 0 for no effect and ±100 for the full control effect; nearly all actives have a fitted effect of over 55% in size
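5-Fluorouridine DNA damage + compound/DMSO, 2,000 cells/well, 16 h, 37 °C/5% CO2. ONE-Glo, 30 min RT, luminescence. Readout = decrease in reporter signal.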
NPC1 prom act = activators of NPC1 promoter. Huh7 NPC1 promoter luciferase reporter, 24 h. Potency, µM (titrated, usually from 9.22 µM), without a hit: at the top dose activation, usual class: activators. actives 2.4% (n = 320,000); note: % of control where 0% means no effect; nearly all actives have a fitted effect of over 60% in size
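Luminescence from an NPC1 promoter-driven luciferase reporter in stably transfected Huh7 cells was measured after 24 h compound treatment at 37 °C, followed by 10 min ambient incubation with luciferase detection reagent.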
SMN2 splice up = enhancers of SMN2 splice variant expression | HEK293 SMN2-luciferase splicing reporter, luminescence, 30-36 h | Potency, µM (doses to about 46.1 µM), without a hit: at the highest dose activity change, positive = activation, usual class: activators | actives 2.8% (n = 210,000) | AID 1458; note: % of control where 0% means no effect; nearly all actives have a fitted effect of over 55% in size
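HEK293 cells carry an SMN2 […]–luciferase reporter in which exon 7 inclusion puts luciferase in frame. Cells were plated 10-12 h before compound addition, then incubated 30-36 h at 37C. ONE-Glo luminescence was read; sodium butyrate at 4.5 mM final served as control.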
Rab9 prom act = Rab9 promoter activation; Huh7 Rab9 promoter-luciferase reporter, luminescence, 24 h; Potency, µM (highest dose often 9.22 µM), for the others: top-dose activation, negative = inhibition, most hits filed as activators; actives 2.8% (n = 320,000); note: % of control where 0% means no effect; nearly all actives have a fitted effect of over 60% in size
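Huh7 reporter line, Rab9 promoter upstream of luciferase. Compound exposure 24 h at 37 °C in reduced-serum medium with 10% FBS. Read-out: luminescence.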
ELG1 genotoxic = inducers of genotoxicity in HEK293T ELG1-luciferase cells; Potency, µM (top dose mostly 46 µM), for the others: top-dose activity change, positive = activation, hits mostly activators; actives 1.3% (n = 330,000); AID 504466; HEK293T ELG1-luciferase reporter, luminescence, 16 h; note: % of control where 0% means no effect; nearly all actives have a fitted effect of over 60% in size
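HEK293T cells expressing luciferase-tagged ELG1 were treated with compound or DMSO for 16 hr at 37°C. Luciferase activity was then read after 30 min with ONE-Glo at room temperature; rising signal flags genetic stress.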
The depositor's hits bear a star. Calls come from the whole dose curve; as a rule, active = well fitted curve in the direction sought with a large enough effect; inconclusive = small, poorly fitted or top-dose-only effect, or another doubt; inactive = no such curve, though single readings can be large; an effect the other way counts as inactive or inconclusive. Potency is the fitted concentration of half-maximal effect.

For O=C1/C(=C/c2ccc(O)c(O)c2)Oc2cc(O)ccc21 the results were FLuc counter 15µM*, ELG1 repair inh inconclusive, NPC1 prom act inconclusive, Rab9 prom act 20% and ELG1 genotoxic 15µM*.
`O=C(Nc1ccccc1)Nc1cccn(Cc2c(F)cccc2Cl)c1=O` gave FLuc counter 11µM*, ELG1 repair inh -9%, NPC1 prom act 26%, Rab9 prom act inconclusive and ELG1 genotoxic 0%.
`COc1ccc(OCC(=O)N/N=C2\CCCc3ccccc32)cc1` gave FLuc counter 19µM*, ELG1 repair inh 15%, NPC1 prom act 8%, Rab9 prom act 6% and ELG1 genotoxic 1%.
Screening Cc1cc(C)cc(NC2=C(N)C(=O)c3ccccc3C2=O)c1 returned FLuc counter 15µM*, ELG1 repair inh inconclusive, NPC1 prom act inconclusive, Rab9 prom act inconclusive and ELG1 genotoxic inconclusive.
`COc1cc(-c2cc3nc(C)c(C)c(=O)n3[nH]2)cc(OC)c1OC` gave FLuc counter -5%, ELG1 repair inh inconclusive, NPC1 prom act 0%, SMN2 splice up -4%, Rab9 prom act -6% and ELG1 genotoxic 0%.
